Assay results: PubChem BioAssay (Tox21)
Inconclusive results are not listed. Entries that show only a call come without a potency. Active and inactive are the calls of the source. Calls follow the shape of the dose curve; as a rule, active = well fitted cell-killing curve with a large enough effect in the repeat runs; inconclusive = weak or mixed curves, or effect the other way; inactive = flat fitted curve, though single readings scatter.

Test: qHTS assay to identify small molecule agonists of the sonic hedgehog signaling (Shh) pathway - cell viability counter screen (AID 1259366); also: nearly all actives have a fitted effect of over 50% in size
Details: NIH/3T3 Gli1-Luc viability, CellTiter-Fluor, 24 h; series mostly up to 92.4 µM
Excerpt: National Center for Advancing Translational Sciences [NCATS]
NIH Chemical Genomics Center [NCGC]
U.S. Environmental Protection Agency [EPA]
National Institutes of Environmental Health Sciences [NIEHS]
National Toxicology Program [NTP]
U.S. Food and Drug Administration [FDA]
The sonic hedgehog (Shh) pathway is essential for normal embryonic development. Dysregulation of the Shh pathway can cause severe developmental defects in organs. Therefore chemicals that interfere with the pathway are potential developmental toxicants. A cell line designated 3T3Gli1-Luc (DMB/OARSA/CFSAN/FDA, Laurel, MD), a NIH/3T3 derived clone containing stably integrated Gli1-Luc reporter is used to detect chemical interference of the Shh pathway, by changes in the expression of the firefly Luc gene under the control of the Gli1 transcriptional response element. This cell line was used to screen Tox21 libraries for identifying and prioritizing the potential developmental toxicants that interfere Shh pathway. The cytotoxicity of the compounds was tested in parallel by measuring the cell viability using CellTiter-Fluor assay system (Promega, Madison, WI) in the same wells.
Tox21 Assay Protocol Summary:
3T3 Gli1-Luc cells were dispensed at 2,000 per well in 5uL of culture medium into white solid bottom 1536-well plates (Greiner Bio-One, Monroe, NC) using a Multidrop Combi (Thermo Scientific, Waltham, MA) dispenser. The assay plates were incubated at 37 C and 5% CO2 for 4hr, and then 23nL of compounds dissolved in DMSO and positive control were transferred using a Pintool station (Wako, San Diego, CA). The assay plates were incubated at 37C and 5% CO2 for 24hr. For viability read, after 23hr of compound treatment, 1uL of CellTiter-Fluor reagent (Promega Corporation, Madison, WI) was added to each well of the assay plates using Flying Reagent Dispenser (FRD, Aurora Discovery, San Diego, CA) and incubated the assay plates at 37C for 1hr. The fluorescence signal was quantified using a ViewLux plate reader (Perkin Elmer, Shelton, CT).
Potency is read from the fitted curve at half-maximal effect.

Compound | Potency
O[C@@H]1CO[C@H]2[C@@H]1OC[C@@H]2O | inactive
CC(O)c1ccccc1 (stereo not given) | inactive
COc1ccccc1N1CCN(CCCCNC(=O)c2ccc(-c3ccc(C(C)=O)cc3)cc2)CC1 | inactive
CN1C(=O)OC(C)(C)C1=O | inactive
O=C=Nc1cccc(C(F)(F)F)c1 | inactive
CCCCCCCCCCCCCCN(CCO)CCO | 61.1 µM (active)
CCOC(=O)c1ccc(C#Cc2ccc3c(c2)C(C)(C)CCS3)nc1 | inactive
CC(C)C=O | inactive
C/C=C(/C(=C/C)c1ccc(O)cc1)c1ccc(O)cc1 | inactive
O=C1NCCN1CCO | inactive
Nc1cccc2c1CN(C1CCC(=O)NC1=O)C2=O (stereo not given) | inactive
Cc1ccccc1S | inactive
CO/N=C(/C(=O)N[C@@H]1C(=O)N2C(C(=O)O)=C(COC(N)=O)CS[C@H]12)c1ccco1 | inactive
CCOC(=O)c1ccc(OCCN2C[C@H](O)[C@@H](O)[C@H](O)[C@H]2CO)cc1 | inactive
CC1(C)O[C@@H]2C[C@H]3[C@@H]4C[C@H](F)C5=CC(=O)C=C[C@]5(C)[C@H]4[C@@H](O)C[C@]3(C)[C@]2(C(=O)CO)O1 | inactive
Cc1ccc(OC(=O)c2ccccc2O)cc1 | inactive
C=C/C(C)=C/C/C=C(\C)CCC=C(C)C | inactive
Oc1cc2c(cc1O)[C@H]1c3ccc(O)c(O)c3OC[C@@]1(O)C2 | 27.6 µM (active)
CC(=O)[C@H]1[C@H](C#N)C[C@H]2[C@@H]3CC=C4C[C@@H](O)CC[C@]4(C)[C@H]3CC[C@@]21C | inactive
CCC(C)COC(=O)CC(C)C (stereo not given) | inactive

Compound | Potency
CCCCCCCCCCC(=O)O | inactive
CCC1(CO)COCOC1 | inactive
Cc1cscn1 | inactive
CC(C)C[C@H](NC(=O)[C@H](CCc1ccccc1)NC(=O)CN1CCOCC1)C(=O)N[C@@H](Cc1ccccc1)C(=O)N[C@@H](CC(C)C)C(=O)[C@@]1(C)CO1 | inactive
O=c1cc(-c2ccccc2)oc2ccc3ccccc3c12 | inactive
Cc1ccc(Cl)c(Nc2ccccc2C(=O)O)c1Cl | inactive
Cc1ccc(C(C)(C)O)cc1 | inactive
c1ccc2sc(SN(C3CCCCC3)C3CCCCC3)nc2c1 | inactive
CNC(=O)c1cnn(-c2nc(N)c3ncn([C@@H]4O[C@H](CO)[C@@H](O)[C@H]4O)c3n2)c1 | inactive
CC1(C)S[C@@H]2[C@H](NC(=O)C(c3ccccc3)S(=O)(=O)O)C(=O)N2[C@H]1C(=O)O (stereo not given in full) | inactive
CC(=O)c1cc2ccccc2s1 | inactive
O=C(CCc1ccc(O)cc1)c1c(O)cc(O)cc1O | inactive
O=C(Nc1cccc2c(=O)cc(-c3nn[nH]n3)oc12)c1ccc(OCCCCc2ccccc2)cc1 | inactive
C[C@@H]1CN(CCCn2c3ccccc3c3ccccc32)C[C@H](C)N1 | 33.5 µM (active)
CCCCCCCC/C=C\CCCCCCCCO | inactive
O=C(Cn1ccnc1[N+](=O)[O-])NCCO | inactive
CCC(C)COC(C)=O (stereo not given) | inactive
Brc1cc2ccccc2c2ccccc12 | inactive
O=C(O)c1cccc(-c2noc(-c3ccccc3F)n2)c1 | inactive
Cc1cc2c(OCC(CNC(C)(C)C)OC(=O)c3ccccc3)cccc2[nH]1 (stereo not given) | inactive
